# Bioassay records: PubChem, The Scripps Research Institute Molecular Screening Center
# MITF primary: MITF inhibitors, primary screen, biochemical, AlphaScreen, human; AlphaScreen MITF homodimerization, bead proximity signal; inhibition, % at 2.6 µM; hit rate 0.91% among 650,000; in the data active = inhibition above about 50%
# FBW7 activator: FBW7 E3 ligase activators, primary screen, biochemical, AlphaScreen, human. AlphaScreen FBW7–phospho-cyclin E peptide binding, activator screen. normalized activity (activation), % at 26.1 µM. hit rate 0.13% among 650,000. AID 1259310, 2017; in the data active = normalized activity above about 1.9%;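 also: purified mutant Fbw7 with reduced substrate affinity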
# GPR151 activ: activators of human GPR151, primary screen, cell-based, PathHunter beta-arrestin, luminescence | G-protein coupled receptor 151 (Homo sapiens), Q8TDV0 | PathHunter beta-arrestin GPR151 cells | activation, % at 11.2 µM | hit rate 1% among 650,000; in the data active = activation above about 4.9%
# Target sequence (Q8TDV0 whole entry, looked up): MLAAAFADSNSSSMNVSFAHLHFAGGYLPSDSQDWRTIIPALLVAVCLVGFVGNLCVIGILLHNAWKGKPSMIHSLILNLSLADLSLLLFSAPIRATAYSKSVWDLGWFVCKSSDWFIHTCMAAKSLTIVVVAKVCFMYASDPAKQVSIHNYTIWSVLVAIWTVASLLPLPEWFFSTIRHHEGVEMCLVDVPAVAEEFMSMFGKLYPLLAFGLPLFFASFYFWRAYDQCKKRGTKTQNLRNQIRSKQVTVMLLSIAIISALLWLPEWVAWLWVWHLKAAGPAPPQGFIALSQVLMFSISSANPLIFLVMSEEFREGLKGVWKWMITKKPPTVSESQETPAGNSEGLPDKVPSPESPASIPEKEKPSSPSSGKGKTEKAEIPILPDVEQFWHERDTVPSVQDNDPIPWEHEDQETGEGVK
# TEAD-YAP inh: TEAD-YAP interaction inhibition, primary screen, TEAD-YAP interaction inhibitor project, luminescence, HEK-TIYL cells | TEAD-Gal4/YAP UAS-luciferase luminescence | inhibition, % at 9.12 µM | hit rate 1.4% among 640,000; in the data active = inhibition above about 32%
# MITF confirm: MITF inhibitors, retest of hits, confirmation, biochemical, AlphaScreen, triplicate. shares compounds with MITF primary. AlphaScreen MITF homodimerization, biotin/His-MITF beads. inhibition, % at 2.6 µM. hit rate 16% among 4,700;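 active = inhibition above a cutoff derived from the DMSO control wells, cut at about 28% in these data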;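 also: inhibitors lower the bead chemiluminescence by keeping MITF from dimerizing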
# AlphaScreen DR: AlphaScreen optical interference compounds, dose response, counter-screen, biochemical, HTS | shares compounds with MITF primary | AlphaScreen optical interference counterscreen, cell-free | IC50, µM | hit rate 6% among 480; call rule not given here
# AlphaScreen intf2: AlphaScreen optical interference compounds, counter-screen for MITF inhibitor project, biochemical, triplicate; shares compounds with MITF primary; LysRS AlphaScreen counterscreen, signal interference; inhibition, % at 2.6 µM; hit rate 7.6% among 4,700;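 active = inhibition above a cutoff derived from the DMSO control wells, cut at about 30% in these data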
# A number is an active result; n = inactive; x = no result shown. Shown are actives, neighbours in structure and some others; about 3.5% of the full set was active somewhere.
SMILES,MITF primary,FBW7 activator,GPR151 activ,TEAD-YAP inh,MITF confirm,AlphaScreen intf2,others
O=C(CNCCN1CCCCC1)Nc1ccccc1N1CCOCC1,86,n,n,n,n,n,
COc1ccc(-c2c(F)ccc3cnc(Nc4ccc(-n5cnc(N6CCOCC6)n5)cc4)nc23)cc1F,56,n,n,n,n,n,
Cc1cccc(N2CCN(C(=O)/C=C\C(=O)O)CC2)c1C,69,n,n,n,54,n,AlphaScreen DR=n
CCOc1cc(CN2CCN(CC3CC=CCC3)CC2)ccc1OC (stereo unspecified),70,n,n,n,n,n,
Cc1cc(C)n2cc(CNC(=O)CCC3(Cc4ccc(Cl)cc4)CCC(=O)N3)nc2c1 (stereo unspecified),n,n,n,n,x,x,
CCC1(C)NC(=S)N(c2ccccc2)N1 (stereo unspecified),n,n,n,n,x,x,
CC1C(=O)Nc2cc(S(C)(=O)=O)ccc2N1C(=O)c1ccco1 (stereo unspecified),n,n,n,n,x,x,
O=C(O)C1CCCc2c1[nH]c1ccc(Cl)cc21 (stereo unspecified),n,n,n,n,x,x,
O=C(O)c1cc(-n2cccc2)ccc1Cl,79,n,n,n,64,n,AlphaScreen DR=n
CC1=NC(=S)C2C(=O)O/C(=C/c3ccc(-c4cccc([N+](=O)[O-])c4)o3)C2=C1 (stereo unspecified),53,n,n,n,34,n,
CC(NCC1(N2CCOCC2)CCCCC1)C(=O)N1CCc2ccccc21 (stereo unspecified),53.0,n,n,n,n,n,
COCc1ccc(CN2CCCC(CNC(=O)c3ccc(-c4ccccc4)cc3)C2)o1 (stereo unspecified),n,n,n,n,x,x,
COc1cccc(C(=O)N2CCN(Cc3ccccc3C(F)(F)F)CC2)c1,71.0,n,n,n,n,n,
Cc1cc(Cl)c(OCCN2CCOCC2)c(Cl)c1,61,n,n,n,n,n,
CN1CCN(C2CCN(C(=O)c3ccc(-c4ccccc4)cc3)CC2)CC1,69,n,n,n,n,n,
Cc1ccccc1Cc1c(C)nc2c(C(=O)N3CCN(c4cccc(Cl)c4)CC3)cnn2c1C,n,n,n,n,x,x,
Cc1ncc(CO)c(/C=N/NC(N)=S)c1O,104.7,n,n,n,n,n,
Nc1n[nH]c(CC(=O)N(Cc2ccco2)C2(C(=O)Nc3ccccc3)CCCCC2)n1,66,n,n,n,96,101,
CCN(Cc1ccccc1)C(=O)C1CCN(Cc2cccc(OC)c2)CC1,52,n,n,n,n,n,
COCCNCC(=O)Nc1ccc(CN2CCCCC2)cc1,53.0,n,n,n,n,n,
Clc1ccc(OCCN2CCCC2)c2ccccc12,53.0,n,n,n,n,n,
CCOc1ccc(CN2CCN(Cc3ccc(OC)cc3OC)CC2)cc1,68.4,n,n,n,n,n,
CCc1ccc(CN2CCN(Cc3ccccc3[N+](=O)[O-])CC2)cc1,74,n,n,n,n,n,
Cc1cc(-c2ccccc2)nc2cc(C(=O)N3CCN(c4ccccc4)CC3)nn12,n,n,n,n,x,x,
COC(=O)c1ccc(NC(=O)c2ccc(NC(=O)c3cccc([N+](=O)[O-])c3)cc2)cc1,n,n,n,n,x,x,
SMILES,MITF primary,FBW7 activator,GPR151 activ,TEAD-YAP inh,MITF confirm,AlphaScreen intf2,others
COc1ccccc1N1CCN(CC(=O)N(C(C)C)C(C)C)CC1,n,n,n,n,x,x,
CCc1ccc(-n2cnc3cc(C(=O)NCc4ccc(F)cc4)ccc32)cc1,n,n,n,n,x,x,
Cn1cc(-c2ccc3nc(Nc4ccc(-n5cnc(N6CCOCC6)n5)cc4)ncc3c2)cn1,n,n,n,n,x,x,
O=C(CN1CCCC1)Nc1c2c(nc3c1CCC3)CCC2,76,n,n,n,n,n,
Cc1ccc(OCCN2CC(C)OC(C)C2)c(Cl)c1 (stereo unspecified),64.5,n,n,n,n,n,
CCOc1ccc(/C=C2\NC(=S)N(C)C2=O)c(OCC)c1,n,n,n,n,x,x,
Cc1nn(-c2ccc(F)cc2)c(C)c1CNCc1ccccc1,69.7,n,n,n,n,n,
O=C(NCCc1nnc2n1CCN(Cc1ccc(F)cc1)CC2)c1ccoc1,n,n,n,n,x,x,
CCCCNC(=O)CSCc1nc(-c2ccc(C)cc2)oc1C,n,n,n,n,x,x,
CCOc1ccc(C(=O)N(Cc2nc(-c3ccc(OC)cc3)no2)C(C)C)cc1OCC,n,n,n,n,x,x,
O=C(Cn1cc2c(n1)CCCC2)N1CCN(c2ccccc2)CC1,61,n,n,n,n,n,
COCCCNCCCOc1ccc(C)cc1[N+](=O)[O-],64,n,n,n,n,n,
CCOC(=O)c1c(NC(=O)c2nn(C)cc2Cl)sc2c1CCCC2,93.1,n,n,n,n,n,
O=S(=O)(c1ccc(F)cc1)N1CCN(c2nc3ccccc3o2)CC1,n,n,n,n,x,x,
c1cncc(-c2ccc(NC3CCc4ccccc43)nc2)c1 (stereo unspecified),n,n,n,n,x,x,
COc1ccccc1NC(=O)CN1CCN(c2nccn2-c2ccc(C)cc2)CC1,n,n,n,n,x,x,
CCN(CC)CC(O)CNCc1ccc(Cl)cc1 (stereo unspecified),53.8,n,n,n,n,n,
COc1cc(OC)c(OC)cc1CN1CCCN(C)CC1,n,n,n,n,x,x,
Cc1ccc(NC(=O)C2(N(Cc3ccccc3)C(=O)Cc3nc(N)n[nH]3)CCCCC2)cc1,58,n,n,n,100,100,
CS(=O)(=O)N(CC(=O)N1CCOCC1)c1ccc(Oc2ccccc2)cc1,n,n,n,n,x,x,
COc1cc(CN2CCN(Cc3cc(OC)c(OC)c(OC)c3)CC2)c([N+](=O)[O-])cc1OC,58,n,n,n,n,n,
Cn1cccc1CN1CCN(C2CCCC2)CC1,69.8,n,n,n,n,n,
O=C(CSc1nc(NC2CCCCC2)c2ccccc2n1)NC1CCCCC1,58,n,n,n,n,n,
COc1cc(CN2CCN(S(C)(=O)=O)CC2)ccc1OCc1ccccc1,54.4,n,n,n,n,n,
CC1CN(c2ncnc3c2c(-c2ccccc2)cn3-c2ccc(Cl)cc2)CC(C)O1 (stereo unspecified),n,n,n,n,x,x,
Cc1cccc(-n2c(Cn3nc(C)c(Cl)c3C)n[nH]c2=S)c1,n,n,n,n,x,x,
O=C(Cc1cccc2ccccc12)Nc1nnc(-c2ccncc2)o1,71,n,n,n,52,98,
